Test results reported in the supplement of paper PMC6555819.

Assays:
Experiment in all cases: PBM binding z-score (relative to random genomic background probes); higher = stronger binding; sequences stand for … in GC…GCGATTGACAGCGTAGAATGAAGG
[1] = test system: FXR:RXRa (NR concentration 270 nM, RXRa partner concentration 90 nM)
How it was run: (§1)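 For binding z-scores, the reference was random background probes on custom Agilent 4×180K protein-binding microarrays. These arrays were incubated 1 h with ligand-free nuclear receptor dimers in PBS pH 7.4, 2% milk, 0.02% Triton X-100, 1 mM DTT, 0.2 mg/mL BSA and 0.4 mg/ml salmon testes DNA. Fluorescence was scanned after antibody detection of each partner (one per run) and regression-normalized.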

[2] = test system: LXRa:RXRa (NR concentration 270 nM, RXRa partner concentration 90 nM)
How it was run: as §1

[3] = test system: LXRa homodimer (NR concentration 270 nM)
How it was run: as §1

[4] = test system: LXRb:RXRa (NR concentration 270 nM, RXRa partner concentration 90 nM)
How it was run: as §1

[5] = test system: LXRb homodimer (NR concentration 270 nM)
How it was run: as §1

[6] = test system: PPARa:RXRa (NR concentration 270 nM, RXRa partner concentration 90 nM)
How it was run: as §1

[7] = test system: PPARg:RXRa (NR concentration 180 nM, RXRa partner concentration 90 nM)
How it was run: as §1

[8] = test system: PPARg:RXRa 270nM:90nM, anti-RXR (NR concentration 270 nM, RXRa partner concentration 90 nM)
How it was run: as §1

[9] = test system: PPARg:RXRa 30nM:10nM, anti-RXR (NR concentration 30 nM, RXRa partner concentration 10 nM)
How it was run: as §1

[10] = test system: PPARg:RXRa 90nM:30nM, anti-RXR (NR concentration 90 nM, RXRa partner concentration 30 nM)
How it was run: as §1

CGTCCAAGTTCAACTAAGGTAACGTAAAGCACGC
PBM binding z-score [1]: 4.27 | PBM binding z-score [2]: 3.59 | PBM binding z-score [3]: 1.01 | PBM binding z-score [4]: 2.17 | PBM binding z-score [5]: 0.515 | PBM binding z-score [6]: 3.15 | PBM binding z-score [7]: 1.14 | PBM binding z-score [8]: 1.5 | PBM binding z-score [9]: 0.189 | PBM binding z-score [10]: 0.966

CCTACTGGGCCAGTCAGAGGTCATTGATCATATG
PBM binding z-score [1]: 2.43 | PBM binding z-score [2]: 3.71 | PBM binding z-score [3]: 5.39 | PBM binding z-score [4]: 3.58 | PBM binding z-score [5]: -0.105 | PBM binding z-score [6]: 3.66 | PBM binding z-score [7]: 2.18 | PBM binding z-score [8]: 3.32 | PBM binding z-score [9]: 0.876 | PBM binding z-score [10]: 2.2

ATATGTAGGTTAAGGGTCATACAGGTTGGTTCGC
PBM binding z-score [1]: 4.79 | PBM binding z-score [2]: 4.61 | PBM binding z-score [3]: 2.43 | PBM binding z-score [4]: 4.61 | PBM binding z-score [5]: 1.28 | PBM binding z-score [6]: 6.57 | PBM binding z-score [7]: 12.1 | PBM binding z-score [8]: 10.2 | PBM binding z-score [9]: 9.63 | PBM binding z-score [10]: 12.5

AGAACGAGGGCACGCTGAGTTGATAGCGGAGTAG
PBM binding z-score [1]: 1.07 | PBM binding z-score [2]: 0.591 | PBM binding z-score [3]: -0.337 | PBM binding z-score [4]: 0.0446 | PBM binding z-score [5]: -0.975 | PBM binding z-score [6]: 1.83 | PBM binding z-score [7]: 1.78 | PBM binding z-score [8]: 1.71 | PBM binding z-score [9]: -0.0619 | PBM binding z-score [10]: 0.703

TCTTGTTGATCAATAGAGGTTAAGAAAGTGCGCT
PBM binding z-score [1]: 0.549 | PBM binding z-score [2]: 3.17 | PBM binding z-score [3]: 0.564 | PBM binding z-score [4]: 2.1 | PBM binding z-score [5]: 0.134 | PBM binding z-score [6]: 2.02 | PBM binding z-score [7]: -0.0546 | PBM binding z-score [8]: 1.87 | PBM binding z-score [9]: 2.82 | PBM binding z-score [10]: 2.46

GCATATAGCTAATACAAGGTGAAAGTCCGATTGT
PBM binding z-score [1]: -0.158 | PBM binding z-score [2]: -0.177 | PBM binding z-score [3]: 0.202 | PBM binding z-score [4]: -0.0693 | PBM binding z-score [5]: -0.0357 | PBM binding z-score [6]: 0.477 | PBM binding z-score [7]: 0.487 | PBM binding z-score [8]: 0.425 | PBM binding z-score [9]: -0.0371 | PBM binding z-score [10]: 0.33

AGATTGAGGTTATTAAGATCAGGGAATTGCGGTC
PBM binding z-score [1]: 1.61 | PBM binding z-score [2]: 1.28 | PBM binding z-score [3]: 0.39 | PBM binding z-score [4]: 1.32 | PBM binding z-score [5]: 0.271 | PBM binding z-score [6]: 2.42 | PBM binding z-score [7]: 1.08 | PBM binding z-score [8]: 1.65 | PBM binding z-score [9]: 0.461 | PBM binding z-score [10]: 1.17

GCTTGTAGATCACGGTTAAGAAAGACTAAGCTAA
PBM binding z-score [1]: -0.132 | PBM binding z-score [2]: -0.33 | PBM binding z-score [3]: -0.625 | PBM binding z-score [4]: -0.369 | PBM binding z-score [5]: -0.584 | PBM binding z-score [6]: -0.169 | PBM binding z-score [7]: -0.118 | PBM binding z-score [8]: -0.0332 | PBM binding z-score [9]: -0.114 | PBM binding z-score [10]: 0.156

AGCATGAGGTTATTAAGATCAGGGAATTGCGGTC
PBM binding z-score [1]: 1.6 | PBM binding z-score [2]: 1.5 | PBM binding z-score [3]: 0.191 | PBM binding z-score [4]: 1.14 | PBM binding z-score [5]: -0.175 | PBM binding z-score [6]: 2.03 | PBM binding z-score [7]: 0.647 | PBM binding z-score [8]: 1.13 | PBM binding z-score [9]: 0.242 | PBM binding z-score [10]: 0.454

AGAACGAGGGCACACTGAGTTGATAGCAGAGTAG
PBM binding z-score [1]: 0.801 | PBM binding z-score [2]: 0.517 | PBM binding z-score [3]: -0.135 | PBM binding z-score [4]: 0.356 | PBM binding z-score [5]: -0.454 | PBM binding z-score [6]: 2.02 | PBM binding z-score [7]: 1.96 | PBM binding z-score [8]: 1.64 | PBM binding z-score [9]: 0.493 | PBM binding z-score [10]: 1.01

TGAATGAGGTTATAAGACCAGGGAACGTTGCAAA
PBM binding z-score [1]: 1.42 | PBM binding z-score [2]: 1.55 | PBM binding z-score [3]: -0.275 | PBM binding z-score [4]: 0.883 | PBM binding z-score [5]: -0.347 | PBM binding z-score [6]: 2.44 | PBM binding z-score [7]: 1.25 | PBM binding z-score [8]: 1.65 | PBM binding z-score [9]: 0.679 | PBM binding z-score [10]: 1.33

TCTGCTAGGTCAACGATGGTCAGCTCATCTGCTA
PBM binding z-score [1]: 3.56 | PBM binding z-score [2]: 2.79 | PBM binding z-score [3]: 0.0556 | PBM binding z-score [4]: 1.81 | PBM binding z-score [5]: 0.088 | PBM binding z-score [6]: 3.34 | PBM binding z-score [7]: 2.4 | PBM binding z-score [8]: 2.89 | PBM binding z-score [9]: 1.65 | PBM binding z-score [10]: 2.19
